# Screening results deposited in PubChem by several laboratories.
# A selection: hits, their analogues and other compounds. The true share with any hit is near 32%.
# PostGolgi yeast: growth inhibition of a yeast mutant, post-Golgi transport screen. post-Golgi transport phenotypic cell assay. inhibition, % at 10 µM. hit rate 0.9% among 98,000. AID 739;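 also: yeast cells grown in 1536-well plates; yeast grown about 18 h at 30C before absorbance read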
# CYP2C9 activ: increases human cytochrome P450 2C9 activity. P11712. recombinant CYP2C9, luciferin-H conversion, luminescence; hits give high values; factor 1 = untreated enzyme, 0 = blocked. activation factor at 5 µM. hit rate 1.4% among 96,000. AID 1024;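 active = activation factor of 2 or more for CYP2C9 at a 5 µM dose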
# CYP2C9 inhib: human CYP2C9 inhibition | P11712 | CYP2C9 Supersomes, luciferin-H conversion, luminescence | inhibition, % at 5 µM | hit rate 20% among 96,000 | AID 777;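 active = blocking of liver enzyme CYP2C9 beyond about 50% at 5 µM, limit read from the data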
# CYP2C19 act: activators of human cytochrome P450 2C19; P33261; recombinant CYP2C19, luciferin-H EGE luminescence; hits give high values; 0 = fully inhibited enzyme, 1 = untreated enzyme; activation factor at 5 µM; 96,000 tested, under 10 active;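 active = activation factor of at least 2 at 5 µM in the primary screen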
# Target sequence (P33261 whole entry, looked up): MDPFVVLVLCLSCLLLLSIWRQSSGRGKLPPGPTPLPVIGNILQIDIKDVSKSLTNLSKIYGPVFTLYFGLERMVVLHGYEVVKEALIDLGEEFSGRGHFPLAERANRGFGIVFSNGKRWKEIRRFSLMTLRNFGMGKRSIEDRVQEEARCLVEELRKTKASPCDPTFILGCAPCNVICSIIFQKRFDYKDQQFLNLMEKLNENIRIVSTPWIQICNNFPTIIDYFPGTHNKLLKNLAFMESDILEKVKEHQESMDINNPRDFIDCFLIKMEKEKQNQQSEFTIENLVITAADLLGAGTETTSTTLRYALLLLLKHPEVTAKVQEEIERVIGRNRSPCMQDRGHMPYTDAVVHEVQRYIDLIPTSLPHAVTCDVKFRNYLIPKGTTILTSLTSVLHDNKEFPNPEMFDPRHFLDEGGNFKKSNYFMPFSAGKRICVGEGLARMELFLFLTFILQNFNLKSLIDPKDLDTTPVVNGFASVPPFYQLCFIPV
# CYP2C19 inhib: human CYP2C19 inhibition; P33261; CYP2C19 Supersomes, luciferin-H EGE luminescence, 30 min; inhibition, % at 5 µM; hit rate 21% among 96,000;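 active = CYP2C19 inhibition above a set limit at 5 µM in the primary screen, cut at about 50% in these data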
# PostGolgi ctrl: inhibits growth of the yeast control strain; efflux-deficient yeast background strain, growth absorbance A615, 16 h; inhibition, % at 10 µM; hit rate 5% among 98,000; AID 738
# A number is an active result; i = inactive; nt = no result given. Rule as the data show it, unless noted: active = inhibition above about 30%; inactive = the rest.
SMILES,PostGolgi yeast,CYP2C9 activ,CYP2C9 inhib,CYP2C19 act,CYP2C19 inhib,PostGolgi ctrl
O=C(Nc1ccccc1N1CCOCC1)c1ccc2ccccc2n1,i,i,i,i,i,i
Cc1cc(C)cc(C(=O)NCCn2cc(SCC(=O)N3CCOCC3)c3ccccc32)c1,i,i,i,i,i,i
C=CCn1c(SCC#N)nc2c(c1=O)C(C)(C)Cc1ccccc1-2,i,i,i,i,i,i
Cc1ccc(CNS(=O)(=O)c2ccc(C(C)(C)C)cc2)n1C,i,i,i,i,73,i
COC(=O)CCN(C1CCCCC1)S(=O)(=O)c1ccc(S(=O)(=O)NC2CCCCC2)cc1,i,i,100,i,97,i
CCCCOC(=O)C1=C(C)Nc2ncnn2C1c1cccc(OC)c1 (stereo unspecified),i,i,50.6,i,67.6,i
O=C(CN1CCSCC1)N1CCc2[nH]c3ccc(Br)cc3c2C1,i,i,81,i,93,i
CC(C)(C)Cc1nnc(NS(=O)(=O)c2ccc(F)cc2)s1,i,i,i,i,i,i
Cc1cc(C)cc(OCCCOc2cccc3cccnc23)c1,i,i,i,i,86.6,62.4
Cc1ccc(S(=O)(=O)NC(CC(C)C)C(=O)NCc2ccco2)cc1 (stereo unspecified),i,i,56,i,54,i
CCN1CCN(c2nc3c(C)cccn3c(=O)c2/C=C(\C#N)S(=O)(=O)c2ccccc2)CC1,i,i,90,i,i,i
Cc1ccccc1NC(=O)c1ccc(CN2CCC(Cc3ccccc3)CC2)cc1,i,i,i,i,i,i
CCOC(=O)c1c(NC(=O)CCc2ccc(CC)o2)sc(C)c1C,i,i,i,i,i,i
COc1ccc(Cn2c(C)ccc2C)cc1,i,i,i,i,i,i
CCCCC(=O)Nc1nc(C)c(-c2csc(Nc3ccccc3OC)n2)s1,i,i,i,i,i,i
O=C1CCCC2=C1C1(CCCC1)N=C(Nc1nc3ccccc3s1)N2,i,i,i,i,i,i
O=C(O)C(Cc1ccccc1)n1cccc1 (stereo unspecified),i,i,i,i,i,i
CS(=O)(=O)N(CC(=O)NCc1ccco1)Cc1ccc(Cl)cc1,i,i,i,i,58,i
Cc1[nH]c2ccccc2c1SCC(=O)N1CCOCC1,i,i,i,i,93,i
Cc1ccc(CNC(=O)C(Cc2ccccc2)NS(=O)(=O)c2cccs2)cc1 (stereo unspecified),i,i,i,i,61,i
Cc1cc(Cl)ccc1OCCCC(=O)N1CCN(C)CC1,i,2.1,i,i,50.9,i
CCCCn1cnc2cc(NCc3ccncc3)ccc21,i,i,62,i,56,i
O=C(NC12CC3CC(CC(C3)C1)C2)c1cncc(O)c1,i,i,i,i,i,i
CCC(=O)Nc1ccc2c(c1)ncn2-c1ccccc1,i,i,i,i,i,i
CC(C(=O)N1CCCc2ccccc21)N1CCN(S(=O)(=O)c2ccccc2F)CC1 (stereo unspecified),i,i,i,i,i,i
SMILES,PostGolgi yeast,CYP2C9 activ,CYP2C9 inhib,CYP2C19 act,CYP2C19 inhib,PostGolgi ctrl
CCOC(=O)N1CCC(NC(=O)C(NC(=O)C2CCC(C)CC2)C(C)CC)CC1 (stereo unspecified),i,i,i,i,52.6,i
O=S(=O)(NC12CC3CC(CC(C3)C1)C2)c1ccc(F)cc1,i,i,83,i,88,31
Cc1ccc(S(=O)(=O)N(C)Cc2cc3ccccc3[nH]c2=O)cc1,i,i,i,i,i,i
CCc1cc2cc(C)cc(C)c2nc1SCC(=O)N1CCN(C(=O)c2ccco2)CC1,i,i,i,i,i,i
CCOC(=O)Cc1[nH]nc2c1C(c1ccoc1)C(C#N)=C(N)O2 (stereo unspecified),i,i,i,i,77,i
Cc1nnc(SCC(=O)NCc2ccco2)n1-c1ccccc1,i,i,i,i,i,i
COCCN(C(=O)C(C)C)c1nnc(-c2cccc(C)c2)s1,i,i,61,i,i,i
O=C(O)C1CSC(c2ccncc2)N1 (stereo unspecified),i,i,73,i,59,i
Cc1ccc(-n2c(Cc3cccs3)nnc2SCC(N)=O)cc1,i,i,i,i,56,i
Cc1nc(NS(=O)(=O)c2ccc(Br)cc2)c2c3c(sc2n1)CCC3,i,i,97.1,i,76.5,33.1
COc1ccc(-n2c(Cc3cccn3C)nnc2SCC(=O)Nc2ccccc2F)cc1,i,i,i,i,i,i
CC(C)CCOC(=O)C1[C@H]2C(=O)N(Cc3cccs3)C[C@]23C=C[C@H]1O3 (stereo partly specified),i,i,i,i,i,i
O=C(O)C1CCCN1S(=O)(=O)c1ccc(Br)s1 (stereo unspecified) (tested in a mixture with another compound),i,i,i,i,59,i
C=CCc1cccc(CNc2nc3ccccc3n2CCC)c1O,i,i,i,i,i,i
CCCCOc1ccccc1N,i,i,i,i,i,i
Cc1ccc(C2=Nc3ccccc3NC(C)(c3ccc(C)o3)C2)o1 (stereo unspecified),i,i,68.7,i,94.8,55.3
Cc1cc(-c2nnco2)c(C)n1-c1ccc(F)cc1,i,i,i,i,58,i
CCCCC(=O)Oc1ccccc1C1SCc2cc(C)c(C)cc2CS1,i,i,i,i,i,i
COc1ccc(-c2ncncc2-c2csc(C)n2)c(O)c1OC,i,i,51.5,i,63.2,i
COC(=O)C1=C(C)N(C)C(=O)NC1c1ccc(O)c(OC)c1 (stereo unspecified),i,nt,nt,nt,nt,i
O=C(O)CN1C(=O)COc2cc(S(=O)(=O)N3CCCC3)ccc21,i,i,i,i,i,i
c1ccc2cc(-c3csnn3)ccc2c1,i,i,i,i,i,i
COc1cc(NC(=O)C2CCCC2)c(OC)cc1Cl,i,i,i,i,64.9,i
O=C(Nc1nccs1)Oc1ccccc1,i,i,i,i,i,37
Cc1ccc2[nH]c3c(N4CCOCC4)ncnc3c2c1,i,i,i,i,i,i
CCN1CCN(S(=O)(=O)c2ccc(S(=O)(=O)N(CC)Cc3ccccc3)cc2)CC1,i,i,i,i,i,i
Brc1ccc(C2Nc3cccc4cccc(c34)N2)o1,i,i,i,i,71.0,i
CCOC(=O)N1CCN(C(=O)CN(c2cc(Cl)ccc2OC)S(=O)(=O)c2ccccc2)CC1,i,i,65,i,i,i
Cc1ccc(S(=O)(=O)/N=C(/NC(=S)Nc2ccccc2)c2ccccc2)cc1,i,i,i,i,i,i
